Measured potencies and affinities stand elsewhere.
System: Klebsiella pneumoniae
Settings: Concentration 32 ug.mL-1; ASSAY_TEST Inhibition of Bacterial Growth; detection method Absorption (OD600); MEDIA CAMHB; plate type 384well; NBS; CORNING #3640; time 18 hr

SMILES	Inhibition [%]
c1ccc(CNc2ncnc3c2cnn3-c2ccccc2)cc1	-0.11
C#CCNc1nc(N)c(C#N)cc1C#N	1.8
CC1(C)OC(=O)C(=Cc2ccc([N+](=O)[O-])cc2)C(=O)O1	18.71
O=C(Cc1c[nH]c2ccccc12)NNCc1ccccc1	1.88
C#CCN(C)c1nc(N(C)CC#C)c(C#N)cc1C#N	11.71
CCOC(=O)N/N=C/c1ccccc1	8.83
CC(=O)/C=C/C1CCN(Cc2ccccc2)CC1	7.64
Cc1cnc(NC(=O)OC(C)(C)C)c(Br)c1	17.7
COC(=O)C(=Cc1ccc([N+](=O)[O-])cc1)NC(=O)c1ccccc1	11.76
Cl.ClCCCC1CCNCC1	10.49
COc1cccc(C2c3c(nc4c(c3N)CCCC4)Oc3ccc4ccccc4c32)c1 (stereo not given)	7.83
CCOC(=O)c1c(C)nc2nc3c(c(N)c2c1-c1ccc(Cl)cc1)CCCCC3	1.2
COc1cccc(C2c3c(ccc4ccccc34)OC(=NBr)C2(Br)C#N)c1 (stereo not given)	33.1
NNC(=O)c1cc2ccccc2n1Cc1ccccc1	-14.14
N#Cc1c(N)nc2[nH]nc(N)c2c1-c1ccccc1	17.63
N#CC1=C(N)Oc2ccc3ccccc3c2C1c1ccc(O)cc1 (stereo not given)	11.07
COC(=O)/C(=C/c1ccc(O)cc1)NC(=O)c1ccccc1	-14.62
N#Cc1cc2c(N)c3c(nc2nc1Cl)CCCC3	24.47
C#CCN(C)Cc1cc2cc(OCOc3ccc4c(c3)cc(CN(C)CC#C)n4C)ccc2n1C	2.59
N#CC1(Br)C(=NBr)Oc2c(ccc3ccccc23)C1c1ccccc1[N+](=O)[O-] (stereo not given)	24.4

SMILES	Inhibition [%]
N#CC1=C(N)Oc2ccc3ccccc3c2C1c1cccc([N+](=O)[O-])c1 (stereo not given)	6.14
N#CC1=C(N)Oc2c(ccc3ccccc23)C1c1ccc(O)cc1 (stereo not given)	6.16
NC(=O)c1cc2cc(OCc3ccccc3)ccc2[nH]1	5.14
C#CCNc1[nH]c2ccc(O)cc2c1C#N	14.34
Cn1ccnc1C1c2c(nc3c(c2N)CCC3)Oc2ccc3ccccc3c21 (stereo not given)	7.74
CCC(Cc1ccccc1)NNC(=O)c1cc2ccccc2[nH]1 (stereo not given)	-8.95
Cn1cc(C(=O)NN)c2ccccc21	3.16
Cc1ccc(C2CC2(N)C(=O)O)cc1.Cl (stereo not given)	13.97
Cl.NNN1CCc2ccccc21	17.38
NC(=O)N/N=C/c1c[nH]c2ccccc12	23.24
O=C1NC(=S)N/C1=C\c1c[nH]c2ccccc12	4.51
COc1cc(C2c3ccc4ccccc4c3Oc3nc4c(c(N)c32)CCCC4)ccc1O.Cl (stereo not given)	-2.62
Cc1nc2c3c(C)nn(-c4ccccc4)c3ncn2n1	13.92
CCCC(C)NNC(=O)Cc1c[nH]c2ccccc12 (stereo not given)	6.53
Cc1nc2c3cnn(-c4ccccc4)c3nc(C)n2n1	15.01
Cc1ccc2nc(Cl)c(/C=N/NCc3ccccc3)cc2c1	7.66
Cc1ccc2nc(Cl)c(/C=N/C(C)(C)C)cc2c1	7.37
N#Cc1cc(C#N)c(NCc2ccccc2)nc1N	-14.3
c1ccc(Cn2ccc3ccccc32)cc1	13.32
C=CCNCc1cc2cc(OCCCC3CCN(Cc4ccccc4)CC3)ccc2[nH]1.O.O=C(O)C(=O)O.O=C(O)C(=O)O	-6.45

Reference: ChEMBL document CHEMBL4513135, “CO-ADD screening of IQOG CSIS (Spain) compounds”
